This is an account of results in PubChem BioAssay (NCATS).

Results filed as inconclusive are left out. Values without a mark were called inactive. Calls follow the shape of the dose curve; as a rule, active = well fitted cell-killing curve with a large enough effect; inconclusive = small, poorly fitted or top-dose-only effect, or effect the other way; inactive = no such curve, though single readings can be large or run the other way.

The test can be described thus: Viability qHTS for spleen associated tyrosine kinase inhibitor (SYKi) naive MV4-11 cells (AID 1963823). Also: nearly all actives have a fitted effect of over 40% in size. The conditions noted are these: MV4-11 AML viability, CellTiter-Glo luminescence, 72 h; series mostly up to 45 µM; viability (% of control): at the top concentration. The essentials: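 Compounds were dispensed acoustically onto plates, MV4-11 cells (SYKi-naive) added at 500 per well, and plates incubated 72 hr at 37 C. CellTiter-Glo was added and luminescence measured after 10 min.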
Take `CC1CCC2(C(=O)O)CCC3(C)C(=CCC4C5(C)CCC(O)C(C)(CO)C5CCC43C)C2C1(C)O` (configuration not stated): the “viability (% of control)” value is 68% [at 17.3 µM]. With `C[C@@H]1CC[C@]2(C(=O)O)CC[C@]3(C)C(=CCC4[C@@]5(C)C[C@@H](O)[C@H](O)[C@@](C)(CO)C5CC[C@]43C)C2[C@]1(C)O` (some centres not stated) the figure was 76.2% [at 17.3 µM]. With `C[C@@H]1O[C@@H](O[C@H]2[C@H](O[C@H]3[C@H](O[C@H]4CC[C@@]5(C)C(CC[C@]6(C)C5CC=C5[C@@H]7CC(C)(C)CC(=O)[C@]7(C)CC[C@]56C)[C@@]4(C)CO)O[C@H](C(=O)O)[C@@H](O)[C@@H]3O)O[C@H](CO)[C@H](O)[C@@H]2O)[C@H](O)[C@H](O)[C@H]1O` (some centres not stated) the figure was 81.7% [at 9.25 µM]; with `CC(CO[C@@H]1O[C@H](COC(=O)/C=C/c2ccc(O)c(O)c2)[C@@H](O)[C@H](O)[C@H]1O)C1(O)COC(=O)C1` (some centres not stated), 71% [at 17.3 µM]. For the molecule `C[C@@H]1O[C@@H](O[C@H]2[C@@H]3C=CO[C@@H](O[C@@H]4O[C@H](CO)[C@@H](O)[C@H](O)[C@H]4O)[C@@H]3[C@@]3(CO)O[C@@H]23)[C@H](OC(=O)/C=C/c2ccc(O)c(O)c2)[C@H](O)[C@H]1O`, the “viability (% of control)” value is 54.4% [at 17.3 µM]. On to `CC1=CCC2C(C)(CO)CCCC2(C)C1CC12OC1C(O)C(CO)=CC2O` (configuration not stated), for which the “viability (% of control)” value is 79.7%.

Turning to `CC(=O)N[C@H](Cc1ccc2ccccc2c1)C(=O)N[C@H](Cc1ccc(Cl)cc1)C(=O)N[C@H](Cc1cccnc1)C(=O)N[C@@H](CO)C(=O)N[C@@H](Cc1ccc(O)cc1)C(=O)N[C@H](CCCNC(N)=O)C(=O)N[C@@H](CC(C)C)C(=O)N[C@@H](CCCN=C(N)N)C(=O)N1CCC[C@H]1C(=O)N[C@H](C)C(N)=O`, the “viability (% of control)” value was 106% [at 17.3 µM].
